Assay outcomes: PubChem BioAssay, National Center for Advancing Translational Sciences (NCATS)
This is a sample that favours compounds with a hit; in the whole collection about 19% have one here.
DT40 TDP1 no CPT = qHTS for Inhibitors of human tyrosyl-DNA phosphodiesterase 1 (TDP1): qHTS in cells in absence of CPT; Potency, µM (top dose mostly 46.2 µM), without a hit: top-dose activity change, negative = growth inhibition, actives largely listed as inhibitors; AID 686978, 2013; 15% of 420,000 active; DT40 Tdp1-/- hTDP1 cells, no CPT, ATP luminescence, 48 h; further: potency means the concentration at half of the fitted maximal effect; nearly all actives have a fitted effect of over 55% in size
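DT40 Tdp1-/-;hTDP1 cells, no CPT (DMSO vehicle only), 400 cells/well; compounds pin-transferred; ≥48 hr, 37 °C; CellTiter-Glo 30 min RT dark, luminescence read.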
IL1B secr inh = inflammasome signaling inhibition, IL-1 beta readout. THP-1 LPS/ATP IL-1B secretion, AlphaLISA, 16 h; active compounds read low. activity change, % at 57.5 µM. 4.7% of 360,000 active; in the data active means activity change below about -50%; inconclusive means mostly about -30% to -49%
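THP-1 cells pretreated 1 hr with compounds (up to 57.5 uM final), then stimulated with LPS (250 ng/mL final) plus ATP (1.25 mM final); secreted IL-1B measured by AlphaLISA after 16 hr, decreased signal indicating inhibition.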
TDP1 cell CPT = growth inhibition of DT40 Tdp1-/-;hTDP1 cells with camptothecin (screen for TDP1 inhibitors) | chicken DT40 Tdp1-/-;hTDP1 cells + 20 nM CPT, ATP luminescence, 48 h | Potency, µM (highest dose often 46.2 µM), without a hit: at the top dose activity change, negative = growth inhibition, most hits filed as inhibitors | 12% of 420,000 active | AID 686979; further: potency means the concentration at half of the fitted maximal effect; nearly all actives have a fitted effect of over 55% in size
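Cell growth measured by CellTiter-Glo luminescence after a minimum 48 h, 37 C compound exposure with 20 nM CPT in Tdp1-knockout DT40 cells stably expressing hTDP1, seeded 400/well; qHTS titration format.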
HT1080NT lethal = kills 2HG-producing HT-1080-NT fibrosarcoma cells | HT-1080-NT fibrosarcoma viability, CellTiter-Glo ATP luminescence, 48 h | Potency, µM (series often up to 46.1 µM), without a hit: at the top dose activity, negative = less viability, usual class: cytotoxic | 1.6% of 360,000 active;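 further: NT is the 2HG producing partner of a matched IDH1 knockdown line; potency means the concentration at half of the fitted maximal effect; 0% = DMSO-treated cells and -100% = media-only wells without cells; nearly all actives have a fitted effect of over 55% in size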
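Read-out is CellTiter-Glo luminescence after 10 minutes at room temperature, following 48 hours' compound treatment of HT-1080-NT cells (750 cells/well, RPMI, 5% FBS, 37 degrees C).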
HT1080 IDH1KD tx = toxicity to HT-1080 IDH1 knockdown cells (counter line) | HT-1080 IDH1 knockdown viability, ATP luminescence, 48 h | 2% of 360,000 active | Potency, µM (doses to about 46.1 µM), without a hit: at the top dose activity, negative = toxicity, usual class: cytotoxic;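 further: potency means the concentration at half of the fitted maximal effect; 0% = DMSO wells and -100% = cell-free medium wells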
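HT-1080-IDH1KD cells (IDH1 knocked down), 750/well in RPMI with 5% FBS, treated with compound 48 h at 37 degrees C. Viability by CellTiter-Glo luminescence, normalised to DMSO and no-cell wells; concentration-response curves classed.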
uPA surface inh = cell surface uPA generation inhibition. AID 540303. 0.31% of 330,000 active. cell surface uPA generation assay, qHTS. Potency, µM (highest dose often 38.3 µM), for the others: at the top dose activity change, negative = inhibition, actives largely listed as inhibitors; active means well fitted inhibition curve with a large enough effect; inconclusive means small, poorly fitted or top-dose-only effect; inactive means no such curve, though single readings can be large or run the other way; tested in mouse RAW 264.7 cells; further: potency means the concentration at half of the fitted maximal effect; nearly all actives have a fitted effect of over 55% in size
Active calls of the source: *; ? = inconclusive; . = no result shown; ! = a repeat was not active; [ ] = another dose, or the depositor's remark. Unless noted, the call rests on the fitted dose curve; in most records, active means well fitted curve in the direction sought with a large enough effect; inconclusive means small, poorly fitted or top-dose-only effect, or another doubt; inactive means no such curve, though single readings can be large; an effect the other way counts as inactive or inconclusive. Unless noted, on the % scale 0 is the no-effect control and ±100 the full control effect.

SMILES	DT40 TDP1 no CPT	IL1B secr inh	TDP1 cell CPT	HT1080NT lethal	HT1080 IDH1KD tx	uPA surface inh
CC1CC(C)CN(CCOc2cccc(Cl)c2Cl)C1 (stereo not drawn)	?	-68.4*	?	-3.8%	-6.9%	5.0%
OCCCNc1c2ccccc2nc2ccccc12	9.2µM*	-104.2*	11.6µM*	23.1µM*	11.6µM*	-5.3%
CCOc1ccc(-n2cc(-c3ccccc3)c3c(NCc4ccc(F)cc4)ncnc32)cc1	11.6µM*	.	18.4µM*	.	.	.
O=C(Nc1ccnc(-c2ccncc2)n1)c1ccc(Cl)cc1	0.4%	19.2	-20.0%	8.5%	18.4%	-6.3%
CCOc1ccc(Cc2c(Cl)nc(SC)nc2N(C)C)cc1	16.4µM*	0.0	18.4µM*	?	?	-12.1%
CCC(C)(C)n1nnnc1C(c1ccc2ncccc2c1)N1CCCCCC1 (stereo not drawn)	?	-5.0	11.2µM*	10.6%	16.7%	1.2%
CN(C)c1ccc2c(=O)cc[nH]c2c1	4.2%	21.3	-5.3%	9.2%	24.7%	.
Cc1cc(C)cc(NC(=O)CSc2nnc(CNC(=O)c3ccco3)n2C)c1	29.1µM*	11.4	?	-1.1%	-3.4%	0.2%
Cc1cccc(N2CCN(C(=O)c3c(C)oc4ncnc(N5CCCCC5)c34)CC2)c1C	8.2µM*	.	16.4µM*	.	.	.
COc1ccc(CNC(=O)CS(=O)(=O)Cc2nc(-c3cccc(OC)c3)oc2C)cc1	?	14.8	?	0.1%	-13.9%	-2.5%
CCOC(=O)N1CCC(NC(=O)c2cc(-c3ccc(OC)cc3)nc3ccccc23)CC1	?	4.2	?	14.5%	11.8%	-5.6%
COc1ccc(NC(=O)CSC(C)c2nc3ccccc3c(=O)[nH]2)cc1 (stereo not drawn)	5.4%	11.3	-4.5%	0.0%	2.2%	13.3%
O=C(Nn1c(C2CCCCC2)nc2ccccc2c1=O)c1ccc([N+](=O)[O-])cc1	-27.8%	0.0	8.1%	?	-10.0%	-2.9%
C=CCCC(=O)Nc1nc(C)c(-c2csc(Nc3cccc(OC)c3)n2)s1	16.4µM*	0.0	16.4µM*	-10.4%	-8.6%	-9.5%
CC1C(=O)N2CCCc3cc(NC(=O)C(=O)NCCc4ccc(F)cc4)cc1c32 (stereo not drawn)	?	13.4	?	18.4µM*	20.6µM*	-6.0%
CC1CCC(C(C)C)C(OC(=O)C[n+]2cc(-c3ccc(Cl)cc3)n3c2CCC3)C1 (stereo not drawn)	2.31µM*	-86.1*	2.91µM*	?	?	-4.4%
Cc1ccc2nc(-c3ccc(N4CCOCC4)cc3)c(Nc3ccccc3C)n2c1	18.4µM*	.	16.4µM*	.	.	.
Cn1c(/C(C#N)=C(\O)c2ccccc2Cl)nc2ccccc21	-21.8%	-19.2	15.4%	0.0%	-0.8%	-10.5%
CC(C)C[C@@H](CNCC(=O)[C@H](Cc1c[nH]c2ccccc12)NC(=O)c1[nH]cnc1C(=O)N[C@@H](C)CN)NC(=O)c1nc[nH]c1C(=O)N[C@@H](Cc1ccccc1)C(=O)O	1.2%	5.3	5.2%	7.5%	9.0%	-2.2%
Cc1ccc(N2CCN(C(=O)c3cc(-c4ccc(F)cc4)[nH]c3C)CC2C)cc1 (stereo not drawn)	20.6µM*	-59.4*	?	23.1µM*	18.4µM*	8.6%
CC(=O)Nc1ccc(OS(=O)(=O)c2ccccc2C)cc1	?	-2.3	-0.6%	3.4%	1.3%	-1.0%
CCc1ccc(-n2c(C)cc(/C=N/NC(=O)c3ccncc3)c2C)cc1	?	6.3	13µM*	-6.2%	-6.5%	-14.5%
COc1ccc2oc(-c3ccc(C)c(NC(=O)c4ccc(-c5ccccc5[N+](=O)[O-])o4)c3)nc2c1	9.2µM*	.	18.4µM*	.	.	.
CN(CC(=O)Nc1ccc(F)c(F)c1F)C(=O)/C=C/c1ccc(Cl)cc1	?	0.5	-16.7%	16.3%	4.8%	0.8%
Cc1cc(Oc2ccccc2)nc(C#N)n1	-15.8%	.	2.0%	19.7%	23.7%	.
SMILES	DT40 TDP1 no CPT	IL1B secr inh	TDP1 cell CPT	HT1080NT lethal	HT1080 IDH1KD tx	uPA surface inh
O=c1nc(N/N=C/c2c[nH]c3ccccc23)cn[nH]1	?	12.0	-0.1%	25.0%	21.9%	-1.0%
Cc1ccc(OCC(=O)OCC(=O)c2cccc([N+](=O)[O-])c2)cc1C	5.0%	15.5	12.1%	0.5%	26.5%	1.3%
Cc1ccc(CN(C(=O)c2csnn2)C(C(=O)NC2CCCC2)c2ccccn2)cc1 (stereo not drawn)	-19.2%	-0.2	0.5%	1.5%	2.1%	-3.5%
COc1ccc(C2/C=C\CN(C(=O)C3CC3)[C@H](Cc3ccccc3)C(=O)N2Cc2ccc(F)cc2)cc1 (stereo partly drawn)	23.1µM*	0.0	16.4µM*	?	?	?
COc1cc(/C=C(\C#N)C(=O)NCc2ccccc2)ccc1OCc1ccc(C(=O)O)cc1	?	15.2	?	-28.2%	-26.7%	0.4%
CCC(=O)N(C)/C=C1\Sc2ccccc2C1=O	-8.4%	21.9	7.8%	8.2%	9.9%	-2.2%
COc1cc2c(cc1NC(=O)c1cccc(F)c1)CCCC2	?	-2.6	?	6.3%	5.6%	0.0%
COc1cccc(CC(=O)Nc2ncc(C)s2)c1	14.6µM*	-17.0	8.2µM*	-8.5%	-17.6%	-2.9%
CCOC(=O)c1cc(-c2ccccc2C)n(CC2CC(c3ccc(OC)cc3)=NO2)n1 (stereo not drawn)	?	31.9	?	-3.5%	-3.8%	21.4%
COc1ccc(C(C)=O)cc1COC(=O)c1c(C)noc1C	14.6µM*	80.2	?	-27.4%	-28.1%	-9.7%
COc1ccc([C@H]2/C=C\CN(C(=O)C3CC3)[C@@H](C)C(=O)N2Cc2ccc(F)cc2)cc1	11.6µM*	22.6	23.1µM*	9.3%	20.3%	-5.0%
COc1ccc(CCNC(=O)/C=C/c2ccco2)cc1	?	-26.4	16.4µM*	-2.5%	0.6%	-18.7%
CCOC(=O)[C@]12CCC=C1N(CCC1=CCCCC1)C(=O)[C@H](CC(=O)N1CCCCC1)C2	13µM*	22.4	18.4µM*	11.7%	16.9%	.
CC1(C(=O)N/N=C/c2ccc([N+](=O)[O-])o2)CC1(Br)Br (stereo not drawn)	10.3µM*	-90.1*	13µM*	?	?	-8.3%
COc1cc(OC)c2nc(-c3cc4c(c(OC)c3)OCCN(Cc3cn(C)nc3C)C4)cc(C)c2c1	?	.	-6.5%[9.04 µM]	.	.	.
CN(CC/C=C1/c2ccccc2CSc2ccccc21)CCCO	?	-57.7*	?	-4.1%	-18.2%	-5.8%
COC(=O)c1ccc2c(=O)n(CCCCCC(=O)NCc3ccc(OC)cc3)c(=O)[nH]c2c1	?	.	23.1µM*	.	.	.
